# Only a selection was taken, and hits are over-represented in it overall.
# ST2 inh = blocks human ST2 binding to IL-33; 2.3% of 78,000 active; AlphaLISA ST2-Fc/biotin-IL-33 interaction, 1 h; inhibition, % for hits at 17 µM; Q01638; in the data active = inhibition above about 30%
# Target sequence (Q01638 whole entry, looked up): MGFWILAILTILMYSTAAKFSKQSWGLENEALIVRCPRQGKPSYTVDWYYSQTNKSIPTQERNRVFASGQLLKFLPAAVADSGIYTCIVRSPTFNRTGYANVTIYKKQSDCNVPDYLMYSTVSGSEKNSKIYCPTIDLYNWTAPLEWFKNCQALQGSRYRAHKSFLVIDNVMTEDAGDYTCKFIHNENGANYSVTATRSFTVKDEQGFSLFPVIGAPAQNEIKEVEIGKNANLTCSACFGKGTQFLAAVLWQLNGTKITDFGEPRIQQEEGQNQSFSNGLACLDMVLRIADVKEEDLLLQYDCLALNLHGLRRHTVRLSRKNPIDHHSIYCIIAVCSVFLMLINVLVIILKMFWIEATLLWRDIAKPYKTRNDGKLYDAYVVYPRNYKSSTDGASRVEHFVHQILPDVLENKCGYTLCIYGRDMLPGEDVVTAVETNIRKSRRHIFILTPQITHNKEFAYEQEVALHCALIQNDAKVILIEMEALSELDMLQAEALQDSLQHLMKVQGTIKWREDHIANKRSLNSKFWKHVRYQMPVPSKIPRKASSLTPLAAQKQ
# * = called active by the depositor; i = inactive; ! = not active in a repeat.
SMILES,ST2 inh
O=[N+]([O-])c1ccccc1CN1CCN(Cc2ccccn2)CC1,i
COc1cccc2cc(C(=O)NC(C)=O)c(=Nc3cccc(F)c3)oc12,i
CCCOc1ccc2oc(=O)c3c(c2c1)CCCN3C(=O)CN1CCN(C(=O)c2ccco2)CC1,i
COc1ccccc1NC(=O)c1c(C)c(-c2ccccc2)nc2ccccc12,i
C=CCn1c(O)c(C2=c3cc(Br)ccc3=NC2=O)c2ccccc21,37%*
Cc1cc(S(=O)(=O)n2cnc3ccccc32)c(Cl)cc1Cl,i
CC(C)NC(=O)c1ccccc1NC(=O)c1ccc(N(C)S(=O)(=O)c2ccccc2)cc1,i
Nc1c(Cl)cc(N2C(=O)c3ccc(C(=O)O)cc3C2=O)cc1Br,i
COc1cc([N+](=O)[O-])ccc1NC(=O)C(C)(C)Oc1ccc(Cl)cc1,30%*
COc1ccc(C2C(=O)N(CCc3ccccc3)CC(=O)N2Cc2cccs2)cc1 (stereo not drawn),i
COc1cccc(NC(=O)N[C@H]2CCN3C(=O)[C@@H](Cc4ccccc4)NC(=O)[C@H]23)c1,i
Cn1c(SCC(=O)Nc2ccc(Br)cc2)nnc1-c1ccc(N)cc1,i
CC1CN(S(=O)(=O)c2ccc(Cl)c(C(=O)Nc3ccccc3[N+](=O)[O-])c2)CC(C)O1 (stereo not drawn),i
CCc1ncc(C(=O)N2CCCC(O)(CO)CC2)cn1 (stereo not drawn),i
Cn1cnc2cc(NCc3ccc(Br)cc3)ccc21,i
Cc1ccc(C)c(NCC(O)Cn2c(C)c(C)c3ccccc32)c1 (stereo not drawn),i
O=[N+]([O-])c1cc2c(cc1C=Nc1ccc3oc(-c4cccc(F)c4)nc3c1)OCO2,i
CN1CCN([C@@H]2[C@H](O)[C@H](CO)O[C@@H]2CNC(=O)c2cccc(F)c2)CC1,32%*
O=C(CSc1nnc2c(n1)[nH]c1ccccc12)c1ccc(Cl)cc1,32%*
Cc1nc(-c2c(C)[nH]c3ccccc23)cs1,36%*
CN(C)c1ncc2c(n1)CCCC2NC(=O)CCc1cnn(C)c1 (stereo not drawn),i
Cc1ccc(-n2ncc3c(=O)n(-c4ccc(C)c(C)c4)c(C)nc32)cc1,i
COc1ccc2cc(C(=O)NC(C)=O)c(=Nc3ccc(F)cc3)oc2c1,i
Cc1cccc(NC(=O)C(NC(=O)C2CCC(C)CC2)C(C)C)n1 (stereo not drawn),i
NC(=O)C1CCN(c2nc(O)c(C3=c4ccccc4=NC3=O)s2)CC1,i
SMILES,ST2 inh
CCOc1ccc(-c2cn3ccsc3n2)cc1,i
CCCCC1=NN(C(=O)c2ccccc2Br)C(O)(C(F)(F)F)C1 (stereo not drawn),i
CCCCc1cc(C[C@H]2CNCC[C@H]2CC(=O)N2CCN(C(C)=O)CC2)no1,43%*
CC(c1ccc(-c2ccc(CN3CCN(C)CC3)cn2)cc1)N1CCOCC1 (stereo not drawn),i
CCOCCCNC(=O)C1c2c(n(C)c3ccccc23)SCC(=O)N1c1cccc(Cl)c1 (stereo not drawn),i
O=[N+]([O-])c1cccnc1N1CCOCC1,i
Cc1ccccc1NS(=O)(=O)c1ccc(NS(=O)(=O)c2ccc(F)cc2)cc1,i
Cc1ccc2c(c1)c1c3n2CCN(C(=O)c2ccccc2)C3CCC1 (stereo not drawn),30%*
Cc1ccc(CN(CCCO)C(=O)c2ccc3ncsc3c2)s1,i
Cc1cccn2c(=O)c(C=Nc3ccccc3)c(NCc3ccccc3)nc12,39%*
N#C/C(=C\Nc1ccc(S(N)(=O)=O)cc1)c1nc(-c2ccc(Cl)cc2)cs1,i
N#C/C(=C\c1cc(Cl)ccc1O)c1nc2ccccc2[nH]1,35%*
O=C(Cn1cnc2c(cnn2-c2ccc(F)cc2)c1=O)N1CCCC1,i
O=S(=O)(c1ccc(Cl)cc1)c1nc(/C=C/c2ccccc2)oc1N1CCOCC1,31%*
CC(C)c1ccc(NC(=O)O[C@@H]2CO[C@H]3[C@@H]2OC[C@@H]3NC(=O)Nc2cccc(C#N)c2)cc1,i
CN1C(=O)N(Cc2ccccc2)C2(CCN(Cc3ccc(N(C)c4ccccc4)cc3)CC2)C1=O,i
COc1ccc(NC(=O)CN2C(=O)CC(c3ccccc3)=Nc3ccccc32)cc1,i
O=C(CN1C(=O)c2ccccc2C1=O)Nc1ccc(Br)cc1C(=O)O,i
COc1ccccc1/C=C/C1=NC(=C\c2ccccc2Cl)/C(=O)O1,i
CN1CCN(C(=O)c2cn(C)c(=O)c3c2c2ccccc2n3C)CC1,i
CCc1nc(CN2CCN(CCc3ccccc3)C(CCO)C2)c(C)[nH]1 (stereo not drawn),i
COc1ccc(C(Nc2ccccn2)c2ccc3ccc(C)nc3c2O)cc1C (stereo not drawn),31%*
COc1ccc(-c2oc3ncn(Cc4ccccc4)c(=N)c3c2-c2ccc(OC)cc2)cc1,39%*
Cc1ccc(C(=O)Nc2ccc3c(c2)OCO3)cc1,30%*!
Cc1ccc(S(=O)(=O)Nc2ccccn2)cc1C,i
SMILES,ST2 inh
COc1cc(/C=C2/NC(=O)NC2=O)cc(OC)c1O,i
O=C(NC[C@H]1O[C@@H](CO)[C@@H](O)[C@H]1N1CCN(c2ccccc2)CC1)N1CCOCC1,i
C/C(=C\c1ccccc1)c1nc2ccc([N+](=O)[O-])cc2[nH]1,i
NC(=O)c1ccc(N2CCN(Cc3cccc(-n4cccn4)c3)CC2)nc1,i
C(=Nc1cnc2ccccc2c1)c1c2n(c3ccccc13)CCCN2,30%*
C=CCOc1ccc(C=Nc2ccc(C)c(Cl)c2)c(O)c1,92%*
COc1ccc(NC(=O)CN2CCN(Cc3ccc4c(c3)OCO4)CC2)cc1,i
Cc1cc(CN(C)C(=O)C2CCCN(C3CCN(C(=O)C4CC4)CC3)C2)ccn1 (stereo not drawn),i
COc1ccc(-c2csc(/C(C#N)=C/c3ccc(Br)o3)n2)cc1,42%*
COc1cc(C2Nc3cc(C)c(C)cc3NC3=C2C(=O)CC(C)(C)C3)cc([N+](=O)[O-])c1O (stereo not drawn),i
CSc1nnc2c(n1)OC1(Nc3ccccc3-2)C(=O)Nc2ccc(Br)cc21 (stereo not drawn),i
CSc1nc2c(sc3ccccc32)c(=O)n1Cc1ccco1,i
CSc1cccc(CNC(=O)COc2ccc(N3CCN(c4ccccn4)CC3)nn2)c1,i
CC(N)=NS(=O)(=O)c1ccc(Cl)cc1,i
Cc1ccc(C(C)(C)NC(=O)C2CCCN2C(N)=O)cc1 (stereo not drawn),i
CN(C)CCNC(=O)C1(O)c2ccccc2NC(=O)N1c1ccccc1 (stereo not drawn),i
NCCOCCN,i
COc1ccc(/C=c2\sc3n(c2=O)CN(c2ccc(C(C)=O)cc2)CN=3)cc1,i
COc1ccc(-c2nccn2CCc2ccccn2)c(OC)c1,i
Cc1ccc(CN2C(=O)c3ccccc3Sc3ccc(C(=O)O)cc32)cc1,i
Cn1c(=O)c2cc(S(=O)(=O)N(CCO)Cc3ccccc3)ccc2n(C)c1=O,i
O=C(CC1(c2ccc(Cl)cc2)C(=O)c2ccccc2C1=O)N1CCCCC1,i
O=c1/c(=C/c2ccc(-c3cccc([N+](=O)[O-])c3)o2)sc2nc3ccccc3n12,i
O=C(O)C1CC=CCC1C(=O)Nc1ccc2c(c1)OCO2 (stereo not drawn),i
COc1ccc(-c2cc(N3CCN(S(=O)(=O)c4ccccc4C)CC3)ncn2)cc1,i
CC1=N/C(=C\c2ccc(Br)cc2)C(=O)O1,i
CSCCC(NC(=O)C1CCC(C)CC1)C(=O)NC1CCCC(C)C1C (stereo not drawn),i
Nc1nc(N)nc(-c2ccc(Oc3ccccc3)cc2)n1,i
COc1ccc2cc(-c3nc4ccccc4[nH]3)c(=Nc3ccc(C(N)=O)cc3)oc2c1,35%*
COc1ccccc1CC(=O)Nc1nc(-c2ccccc2)cs1,i

# High-throughput results deposited in PubChem BioAssay by Paczesny and Yang Labs, IUPUI and University of Michigan.
